# According to the supplement of paper PMC12645437, “Orthogonal IMiD-Degron Pairs Induce Selective Protein Degradation in Cells” (ACS Chemical Biology, 2025):
# In all, about 8,300 sequences were measured (“log2 fold change of degron read counts, EGFP-low vs EGFP+ sorted cells (limma voom), compound-induced degradation”: median about -1.1, highest 2% from about 3.2 on). Shown is part of a subset that was picked to be rich in the highest values.
# Biological target: T1, CRBN, Q96SW2
# T1 chain: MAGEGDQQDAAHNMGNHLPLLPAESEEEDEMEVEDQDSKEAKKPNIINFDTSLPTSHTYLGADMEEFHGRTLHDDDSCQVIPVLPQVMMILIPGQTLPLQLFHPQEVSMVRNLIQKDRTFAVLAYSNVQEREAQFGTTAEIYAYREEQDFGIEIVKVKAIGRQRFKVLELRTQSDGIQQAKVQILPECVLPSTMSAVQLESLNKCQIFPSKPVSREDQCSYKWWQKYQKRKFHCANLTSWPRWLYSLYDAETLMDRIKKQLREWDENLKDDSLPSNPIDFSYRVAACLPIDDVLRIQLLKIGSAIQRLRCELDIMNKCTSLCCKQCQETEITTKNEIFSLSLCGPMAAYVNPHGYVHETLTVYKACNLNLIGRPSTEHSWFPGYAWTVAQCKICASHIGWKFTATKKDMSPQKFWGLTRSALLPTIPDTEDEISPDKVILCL
# Experiment: log2 fold change of degron read counts, EGFP-low vs EGFP+ sorted cells (limma voom), compound-induced degradation; higher = more compound-induced degradation of the degron-EGFP fusion; degrons are variants of IKZF1/3 zinc finger 2; compound dose not given here
# Details: Jurkat, 18 h
# [1] = compound: compound 19 (5-tert-butyl-thalidomide)
# [2] = compound: compound 22 (5-morpholino-thalidomide)
# [3] = compound: compound 33 (diphenyl IMiD analogue)
# 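Also: pooled lentiviral library of zinc finger degron-EGFP fusions in mCherry-positive Jurkat cells, FACS-sorted after compound exposure, with degron abundance counted by next-generation sequencing.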
Sequence,log2 fold change of degron read counts [1],log2 fold change of degron read counts [2],log2 fold change of degron read counts [3],log2 fold change of degron read counts (compound: thalidomide)
"FRCNQCGHHFTQKGNLLRHIKL [46F_47R_49N_50Q_52G_53H_54H_55F_67L_, Q9UKT9]",-2.62,-2.49,-2.68,-2.74
"FMCNVCGAVFTQKGNLLRHIKL [46F_47M_49N_50V_52G_53A_54V_55F_67L_, Q9UKT9]",-2.62,-1.87,0.807,-0.813
"FCCEVCGAWFTQKGNLLRHIKL [46F_47C_49E_50V_52G_53A_54W_55F_67L_, Q9UKT9]",-0.654,-0.581,0.156,-0.895
"FKCEICGADFTQKGNLLRHIKL [46F_47K_49E_50I_52G_53A_54D_55F_67L_, Q9UKT9]",-1.37,-3.36,-2.54,-1.55
"FFCPQCGAHFTQKGNLLRHIKL [46F_47F_49P_50Q_52G_53A_54H_55F_67L_, Q9UKT9]",0.0594,0.455,0.502,-0.835
"FSCPICGRAFTQKGNLLRHIKL [46F_47S_49P_50I_52G_53R_54A_55F_67L_, Q9UKT9]",-0.662,-1.1,0.646,0.0583
"FQCPICGAQFTQKGNLLRHIKL [46F_47Q_49P_50I_52G_53A_54Q_55F_67L_, Q9UKT9]",0.697,2.72,2.41,3.65
"FDCPICGAQFTQKGNLLRHIKL [46F_47D_49P_50I_52G_53A_54Q_55F_67L_, Q9UKT9]",2.24,1.5,1.26,2.56
"FNCPICGAQFTQKGNLLRHIKL [46F_47N_49P_50I_52G_53A_54Q_55F_67L_, Q9UKT9]",2.48,1.86,1.27,1.1
"FCCPICGAQFTQKGNLLRHIKL [46F_47C_49P_50I_52G_53A_54Q_55F_67L_, Q9UKT9]",2.39,2.66,2.87,1.93
"FHCPICGAQFTQKGNLLRHIKL [46F_47H_49P_50I_52G_53A_54Q_55F_67L_, Q9UKT9]",2.46,2.8,2.49,1.66
"FGCPICGAQFTQKGNLLRHIKL [46F_47G_49P_50I_52G_53A_54Q_55F_67L_, Q9UKT9]",3.58,2.65,1.84,1.37
"FMCEICGHLFTQKGNLLRHIKL [46F_47M_49E_50I_52G_53H_54L_55F_67L_, Q9UKT9]",-2.89,-3.26,-2.2,-2.63
"FNCPICGRWFTQKGNLLRHIKL [46F_47N_49P_50I_52G_53R_54W_55F_67L_, Q9UKT9]",-0.803,-0.856,0.232,-0.248
"FTCSVCGHFFTQKGNLLRHIKL [46F_47T_49S_50V_52G_53H_54F_55F_67L_, Q9UKT9]",-1.8,-2.26,-2.2,-2.2
"FCCDQCGAQFTQKGNLLRHIKL [46F_47C_49D_50Q_52G_53A_54Q_55F_67L_, Q9UKT9]",-1.9,-1.68,-1.17,-2.37
"FWCNQCGRSFTQKGNLLRHIKL [46F_47W_49N_50Q_52G_53R_54S_55F_67L_, Q9UKT9]",-1.96,-2.11,-1.99,-2.07

Sequence,log2 fold change of degron read counts [1],log2 fold change of degron read counts [2],log2 fold change of degron read counts [3],log2 fold change of degron read counts (compound: thalidomide)
"LVCEICGFDCTQKGNLLRHIKL [46L_47V_49E_50I_52G_53F_54D_55C_67L_, Q9UKT9]",-3.07,-2.83,-2.91,-1.81
"FDCNQCGAFFTQKGNLLRHIKL [46F_47D_49N_50Q_52G_53A_54F_55F_67L_, Q9UKT9]",-1.58,-1.99,-2.03,-1.65
"FRCDVCGALFTQKGNLLRHIKL [46F_47R_49D_50V_52G_53A_54L_55F_67L_, Q9UKT9]",-2.19,-2.03,0.228,-1.08
"LNCPICGFDCTQKGNLLRHIKL [46L_47N_49P_50I_52G_53F_54D_55C_67L_, Q9UKT9]",-1.95,-1.67,-1.11,-0.883
"FRCEQCGASFTQKGNLLRHIKL [46F_47R_49E_50Q_52G_53A_54S_55F_67L_, Q9UKT9]",-1.07,-1.32,0.513,-0.516
"LCCEICGFICTQKGNLLRHIKL [46L_47C_49E_50I_52G_53F_54I_55C_67L_, Q9UKT9]",0.819,0.557,1.54,1.05
"LICEICGFRCTQKGNLLRHIKL [46L_47I_49E_50I_52G_53F_54R_55C_67L_, Q9UKT9]",1.24,2.26,1.57,3.01
"LCCEICGFMCTQKGNLLRHIKL [46L_47C_49E_50I_52G_53F_54M_55C_67L_, Q9UKT9]",1.12,1.14,1.45,1.31
"LYCEICGFMCTQKGNLLRHIKL [46L_47Y_49E_50I_52G_53F_54M_55C_67L_, Q9UKT9]",3.38,3.27,2.53,1.05
"LACEICGFICTQKGNLLRHIKL [46L_47A_49E_50I_52G_53F_54I_55C_67L_, Q9UKT9]",1.83,0.461,-0.53,-0.408
"LYCEICGFICTQKGNLLRHIKL [46L_47Y_49E_50I_52G_53F_54I_55C_67L_, Q9UKT9]",2.99,3.26,2.2,0.746
"LACEICGFMCTQKGNLLRHIKL [46L_47A_49E_50I_52G_53F_54M_55C_67L_, Q9UKT9]",2.65,1.33,0.0952,0.132
"LLCEICGFRCTQKGNLLRHIKL [46L_47L_49E_50I_52G_53F_54R_55C_67L_, Q9UKT9]",0.785,-1.31,0.385,2.48
"LFCEICGFRCTQKGNLLRHIKL [46L_47F_49E_50I_52G_53F_54R_55C_67L_, Q9UKT9]",3.71,3.64,1.36,2.31
"LKCEICGFRCTQKGNLLRHIKL [46L_47K_49E_50I_52G_53F_54R_55C_67L_, Q9UKT9]",-1.07,-2.46,-2.5,-0.336
"LECEICGFRCTQKGNLLRHIKL [46L_47E_49E_50I_52G_53F_54R_55C_67L_, Q9UKT9]",0.728,-0.831,2.02,3.15
"LQCEICGFRCTQKGNLLRHIKL [46L_47Q_49E_50I_52G_53F_54R_55C_67L_, Q9UKT9]",1.29,1.55,1.26,3.58
